Bioassay records as filed in PubChem BioAssay.
An excerpt weighted towards active compounds, which were near 2.3% of everything screened.
TWEAK-Fn14 inh = inhibitors of TWEAK-Fn14 signaling, primary screen, luciferase reporter cells, uHTS | TWEAK-stimulated Fn14 reporter cells, luciferase luminescence, 8 h | inhibition, % at 10 µM | hit rate 2% among 360,000 | AID 1159606, 2016; in the data active = inhibition above about 50%
HIF-2a block = HIF-2a reporter inhibitors, primary screen, luminescence, 786-0 RCC cells; 786-0 RCC cells HIF-2a reporter, luciferase luminescence, overnight; inhibition, % at 18.8 µM; hit rate 0.72% among 360,000; AID 624352, 2012;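 active = inhibition of the luminescence signal of 40% or more relative to plate controls, in a single-dose primary screen at 18.75 µM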
hiPSC survival = enhancers of single-cell hiPSC survival, primary screen, ATPlite luminescence | 100% = ROCK inhibitor wells, 0% = DMSO | survival enhancement, % at 20 µM | hit rate 0.044% among 360,000; in the data active = survival enhancement above about 18%;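 note: cells exposed to compounds for 16 hours before the ATP read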
CF NFkB block = inhibitors of PAF-induced NF-kB signaling, primary screen, cell-based, GFP fluorescence, uHTS; KKLEB NF-kB-GFP reporter, GFP fluorescence overnight; inhibition, % at 5 µM; hit rate 0.86% among 360,000; AID 588850, 2011;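 active = at least 50% inhibition at 5 µM, scaled per plate between neutral and stimulator controls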;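 note: PAF is a Pseudomonas aeruginosa culture filtrate used as stimulus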
KKLEB tox = cytotoxicity in KKLEB CF airway cells, primary screen, cytotoxicity control for CF NF-kB inhibitor project, cell-based, uHTS, fluorescence assay plates. KKLEB CF airway cells viability, ATPlite luminescence, overnight; active compounds read low; cells stimulated with P. aeruginosa culture filtrate. activity change (cytotoxicity), % at 5 µM. hit rate 0.36% among 360,000;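 active = corrected activity change at or below -50% at 5 µM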
LGR2 antag = inhibitors of bursicon-induced LGR2 CRE-luciferase signal, primary screen, cell-based, HEK293, CRE-luciferase reporter, bursicon stimulation; Drosophila bursicon receptor LGR2 (rickets); bursicon-stimulated, 4 h; inhibition, % at 9.99 µM; hit rate 0.35% among 380,000;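 active = drop in luminescence signal, shown as inhibition above about 50% in the replicate tests, limit read from the data, passing the limit was not always enough; inconclusive = probably only some replicates passing the limit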;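 note: agonist challenge used bursicon conditioned medium at about half maximal strength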
Mdm2-MdmX confirm = retested Mdm2-MdmX interaction blockers, confirmation, cell-based, luminescence, single concentration, set 2. shares compounds with HIF-2a block. SaOS-2 split-luciferase Mdm2/MdmX complementation. inhibition, % at 8 µM. hit rate 99% among 740;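 active = mean inhibition of the luminescence signal across two replicates at or above 26 percent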
Target sequence (O15151 whole entry, looked up): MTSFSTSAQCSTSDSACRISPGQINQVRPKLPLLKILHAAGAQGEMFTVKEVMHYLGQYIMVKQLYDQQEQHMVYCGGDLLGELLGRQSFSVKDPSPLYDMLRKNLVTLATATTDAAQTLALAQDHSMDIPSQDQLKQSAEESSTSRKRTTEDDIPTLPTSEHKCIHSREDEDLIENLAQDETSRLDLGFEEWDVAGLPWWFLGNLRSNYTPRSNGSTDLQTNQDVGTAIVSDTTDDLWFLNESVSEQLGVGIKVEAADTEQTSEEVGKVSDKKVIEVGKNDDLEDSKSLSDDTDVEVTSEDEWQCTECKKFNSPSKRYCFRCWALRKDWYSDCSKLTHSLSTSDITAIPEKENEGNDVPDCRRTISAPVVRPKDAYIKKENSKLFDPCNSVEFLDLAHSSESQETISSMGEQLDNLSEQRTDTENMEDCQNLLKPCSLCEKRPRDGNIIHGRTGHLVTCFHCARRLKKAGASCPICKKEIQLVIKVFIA
Target sequence (Q00987 whole entry, looked up): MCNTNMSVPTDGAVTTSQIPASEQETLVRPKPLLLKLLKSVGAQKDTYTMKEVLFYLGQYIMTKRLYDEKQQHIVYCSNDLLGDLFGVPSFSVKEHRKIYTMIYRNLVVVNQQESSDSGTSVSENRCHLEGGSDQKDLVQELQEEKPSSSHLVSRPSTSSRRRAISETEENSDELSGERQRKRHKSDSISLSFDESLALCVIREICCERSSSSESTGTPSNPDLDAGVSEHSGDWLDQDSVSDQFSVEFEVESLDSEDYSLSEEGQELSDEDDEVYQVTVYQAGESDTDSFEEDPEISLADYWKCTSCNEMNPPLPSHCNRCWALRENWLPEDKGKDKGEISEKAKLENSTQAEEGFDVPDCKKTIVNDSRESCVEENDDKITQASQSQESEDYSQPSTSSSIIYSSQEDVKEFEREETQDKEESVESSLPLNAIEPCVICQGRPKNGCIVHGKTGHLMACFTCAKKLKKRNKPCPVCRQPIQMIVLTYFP
HIF-2a inh conf = HIF-2a reporter inhibitor retest, confirmation, luminescence, 786-0 RCC cells; shares compounds with HIF-2a block; HIF-2a luciferase reporter luminescence, overnight; inhibition, % at 18.8 µM; hit rate 56% among 1,800; AID 651580, 2012;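 active = mean inhibition across four replicates of at least 40 percent at the single tested concentration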
HIF-1a cs = HIF-1a luciferase reporter signal reduction – MiaPaCa-2 cells, single concentration, counter-screen for HIF-2a inhibitor project, confirmation. shares compounds with HIF-2a block. MiaPaCa-2 HIF-1a luciferase reporter, desferoxamine, overnight. inhibition, % at 18.8 µM. hit rate 72% among 1,800;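 active = mean inhibition of the reporter signal across four replicates at the single tested dose of 50% or more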
Each line names hits and unclear results; the compound was inactive in the other large screens (follow-up assays come after a bar, where shown).

CC(C)c1ccc(/C=N/Nc2ccc(C(=O)O)cc2)cc1	TWEAK-Fn14 inh 92.0, HIF-2a block 80.7 (no result: LGR2 antag) | HIF-2a inh conf 78.6 | HIF-1a cs inactive
Cc1noc(C)c1NC(=O)Nc1ccc2c(c1)CC(=O)N([C@@H](C)CO)C[C@H](C)[C@@H](CN(C)S(=O)(=O)c1c(C)noc1C)O2	none (no result: TWEAK-Fn14 inh, HIF-2a block, hiPSC survival, CF NFkB block, KKLEB tox)
Cc1noc(/C=C/c2cccnc2)c1[N+](=O)[O-]	HIF-2a block 47.7 | HIF-2a inh conf inactive | HIF-1a cs 56.2
C[C@@H]1CN([C@@H](C)CO)C(=O)c2cc(C#Cc3ccncc3)cnc2O[C@H]1CN(C)Cc1ccncc1	none (no result: TWEAK-Fn14 inh, HIF-2a block, hiPSC survival, CF NFkB block, KKLEB tox)
CCCCC(=NCCc1c(C)[nH]c2ccc(OC)cc12)C1=C(O)CC(c2ccccc2)CC1=O (stereo not drawn)	HIF-2a block 40.9 | HIF-2a inh conf inactive | HIF-1a cs 65.4
COc1ccc2cc3c(N)nn(C(=O)c4ccccc4Cl)c3nc2c1	TWEAK-Fn14 inh 82.2, HIF-2a block 42.6, CF NFkB block 77.2 | Mdm2-MdmX confirm 98.7 | HIF-2a inh conf inactive | HIF-1a cs 94.5
COc1ccc(C(=O)N/C(=C/c2cccs2)c2nc3ccccc3[nH]2)cc1OC	none
CC(=O)Nc1cccc(-c2cnc(N)c(C(=O)c3cccnc3)n2)c1	TWEAK-Fn14 inh 82, HIF-2a block 41, CF NFkB block 75 (no result: LGR2 antag) | Mdm2-MdmX confirm 102
COc1cccc(/C=C(\C#N)c2nc3ccc(C)cc3[nH]2)c1OCC(=O)O	none
CC(C)C[C@H]1COCc2cn(nn2)CC[C@@H](Cc2ccccc2)C(=O)N1	none (no result: TWEAK-Fn14 inh, HIF-2a block, hiPSC survival, CF NFkB block, KKLEB tox)
COc1ccc(NC(=O)N[C@H]2CC[C@@H](CCn3cc(C4(O)CCCC4)nn3)O[C@@H]2CO)cc1	none (no result: TWEAK-Fn14 inh, HIF-2a block, hiPSC survival, CF NFkB block, KKLEB tox)
O=[N+]([O-])c1cc(-c2nnc(-c3ccccc3)o2)ccc1Oc1ccc(Cl)cc1	none
O=C(/C=C/c1cc(Br)ccc1O)c1ccco1	TWEAK-Fn14 inh 62.3, HIF-2a block 93.7, CF NFkB block 93.8 | HIF-2a inh conf 46.3 | HIF-1a cs 102.3
COc1ccc(NC(=O)/C(C#N)=C/c2c(C)nn(-c3ccc(F)cc3)c2Cl)cc1OC	HIF-2a block 43 | HIF-2a inh conf inactive | HIF-1a cs 54
O=C(O)c1cc2c(s1)-c1ccccc1CC2	none
C=CCOC(=O)CSCC(NC(=O)OC(C)(C)C)C(=O)OCC (stereo not drawn)	HIF-2a block 57.8 (no result: LGR2 antag) | HIF-2a inh conf 45.0 | HIF-1a cs inactive
COc1ccc(CNC(=O)COC(=O)CCCOc2ccc(Cl)cc2Cl)cc1OC	none
COc1ccc(/C=C\C(=O)c2c(O)ccc3c(C)cc(=O)oc23)cc1OC	HIF-2a block 55 (no result: LGR2 antag) | HIF-2a inh conf inactive | HIF-1a cs 85
Cc1ccccc1CS(=O)(=O)c1ncc(Cl)c(C(=O)Nc2ccc(F)cc2)n1	TWEAK-Fn14 inh 82, HIF-2a block 93, CF NFkB block 89, KKLEB tox -99 | Mdm2-MdmX confirm 103 | HIF-2a inh conf 74 | HIF-1a cs 51
Cc1nn(CCC(=O)O)c2nc(-c3cccnc3)cc(C(F)(F)F)c12	none (no result: LGR2 antag)
CCOC(=O)c1c(C)oc2c(F)c(F)c(F)c(F)c2c1=O	HIF-2a block 64 (no result: LGR2 antag) | HIF-2a inh conf 66 | HIF-1a cs 100
Cc1nc([N+](=O)[O-])c(Br)n1Cc1ccc(Cl)c(Cl)c1	TWEAK-Fn14 inh 81, HIF-2a block 70, CF NFkB block 86 | HIF-2a inh conf inactive | HIF-1a cs 102
C[C@@H](O)C#Cc1ccc2c(c1)O[C@@H](CN(C)C(=O)CC1CC1)[C@@H](C)CN([C@@H](C)CO)S2(=O)=O	none (no result: TWEAK-Fn14 inh, HIF-2a block, hiPSC survival, CF NFkB block, KKLEB tox)
COc1cccc2sc3ccc(C#CC4(N)CCCCC4)cc3c(=O)c12	none (no result: LGR2 antag)
C[C@@H]1CCCCO[C@H](CN(C)Cc2ccc(C(F)(F)F)cc2)[C@H](C)CN([C@@H](C)CO)C(=O)c2cc(NC(=O)c3ccccc3)ccc2O1	none (no result: TWEAK-Fn14 inh, HIF-2a block, hiPSC survival, CF NFkB block, KKLEB tox)
O=C(C(=Cc1ccccc1)CN1CCCCC1)c1ccccc1	TWEAK-Fn14 inh 102, HIF-2a block 80, CF NFkB block 80, KKLEB tox -84, LGR2 antag 94 | HIF-2a inh conf 98 | HIF-1a cs 105
CN(C)CCn1c2ccccc2c2nc3ccc([N+](=O)[O-])cc3cc21	none | Mdm2-MdmX confirm 102.5
CC1(C)CC[C@]2(C(=O)O[C@@H]3O[C@H](CO)[C@@H](O)[C@H](O)[C@H]3O)CC[C@]3(C)C(=CCC4[C@@]5(C)CC[C@H](O[C@@H]6O[C@H](C(=O)O)[C@@H](O[C@H]7OC[C@@H](O)[C@@H](O)[C@@H]7O)[C@H](O)[C@H]6O)C(C)(C)C5CC[C@]43C)[C@@H]2C1 (stereo partly drawn)	none
Cc1cc(C(=O)CN2C(=O)c3ccccc3S2(=O)=O)c(C)n1CC1CCCO1 (stereo not drawn)	TWEAK-Fn14 inh 106.2, HIF-2a block 91.9 (no result: LGR2 antag) | HIF-2a inh conf 98.3 | HIF-1a cs 103.7
C[C@@H]1CN([C@H](C)CO)S(=O)(=O)c2ccc(C3=CCCC3)cc2O[C@H]1CN(C)C(=O)C1CC1	none (no result: TWEAK-Fn14 inh, HIF-2a block, hiPSC survival, CF NFkB block, KKLEB tox)
O=C(Nc1ccc(Cl)cc1)c1cc2c(cc1O)[nH]c1ccccc12	TWEAK-Fn14 inh 81.7, CF NFkB block 66.6, KKLEB tox -63.2 | Mdm2-MdmX confirm 102.2
Cc1oc(-c2cccc(Cl)c2)nc1CSCC(=O)O	HIF-2a block 42.6 | HIF-2a inh conf inactive | HIF-1a cs inactive
Cn1c(/C=C/c2ccc(Br)cc2)c([N+](=O)[O-])c(=O)n(C)c1=O	TWEAK-Fn14 inh 63.0, HIF-2a block 92.0 | HIF-2a inh conf 55.3 | HIF-1a cs 96.1
CC(C)(C)NC(=O)CSc1nc(O)cc(=O)[nH]1	HIF-2a block 41 | HIF-2a inh conf inactive | HIF-1a cs inactive
O=[N+]([O-])c1cc(S(=O)(=O)C(F)(F)F)ccc1Sc1nc2ccccc2[nH]1	HIF-2a block 93, CF NFkB block 50 (no result: LGR2 antag) | HIF-2a inh conf 69 | HIF-1a cs 106
CC(=O)Oc1cccc(Nc2ncnc3ccccc23)c1	none
